This is part of a sample that, as a whole, favours compounds with a hit. Of some 79,000 tested, about 15% had one in any assay. Calls of active or inactive are those of the source. Cut-off read from the data, not from the text of the source: active = growth inhibition above about 70%; inactive = the rest.
Tests used:
[1] = NCI Yeast Anticancer Drug Screen. Data for the rad50 strain (AID 155);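 note: 0% = growth of vehicle-only cultures of the same strain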; settings: S. cerevisiae rad50 strain growth inhibition, stronger effect = higher value
Method in brief: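 Yeast carrying a defined DNA repair defect were exposed to test compounds, and growth was compared with vehicle-treated controls to give percent inhibition.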

[2] = NCI Yeast Anticancer Drug Screen. Data for the mec2-1 strain (AID 157); settings: S. cerevisiae mec2-1 strain, stronger effect = higher value
Method in brief: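 Vehicle-treated cultures served as reference for growth inhibition of compound-exposed mec2-1 yeast.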

[3] = NCI Yeast Anticancer Drug Screen. Data for the sgs1 mgt1 strain (AID 161);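 note: 0% = growth of cultures given vehicle only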; settings: S. cerevisiae sgs1 mgt1 strain, stronger effect = higher value
Method in brief: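 Test agents were incubated with a DNA-repair-mutant yeast strain. Growth was then read and compared against vehicle-treated controls.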

[4] = NCI Yeast Anticancer Drug Screen. Data for the cln2 rad14 strain (AID 165);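 note: 0% = growth equal to vehicle treated cultures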; settings: S. cerevisiae cln2 rad14 strain, stronger effect = higher value
Method in brief: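 Each compound was tested on cln2 rad14 yeast. Inhibition of growth was calculated against vehicle-exposed controls.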

[5] = NCI Yeast Anticancer Drug Screen. Data for the bub3 strain (AID 167); settings: S. cerevisiae bub3 mutant strain, stronger effect = higher value
Method in brief: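 Compounds were applied to a genetically altered yeast strain carrying a cell-cycle control defect. Growth inhibition was scored against vehicle-treated controls.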

[6] = NCI Yeast Anticancer Drug Screen. Data for the mlh1 rad18 strain (AID 175); settings: S. cerevisiae mlh1 rad18 strain growth inhibition, stronger effect = higher value
Method in brief: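 Vehicle-treated cultures served as the reference for growth inhibition in a yeast strain carrying DNA damage repair alterations exposed to each compound.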

[7] = at 5.0 µM (retest, dose inferred, filed as 0.5)
[8] = at 50.0 µM (retest, dose inferred, filed as 5.0)

Measured: growth inhibition

O=C(CBr)c1cc(-c2ccc(Cl)cc2)nc2ccccc12
active: [1]; [7] 86% | [1]; [8] 98% | [1]; at 50.0 µM 98.9% | [2]; [7] 95% | [2]; [8] 99% | [2]; at 50.0 µM 99% | [3]; [7] 100% | [3]; [8] 99% | [3]; at 50.0 µM 99% | [4]; [8] 98% | [4]; at 50.0 µM 98% | [5]; [7] 95% | [5]; [8] 99% | [5]; at 50.0 µM 98.7% | [6]; [7] 97% | [6]; [8] 98% | [6]; at 50.0 µM 98.8%
inactive: [4]; [7] 35%

Cc1cnc(Sc2ncccc2[N+](=O)[O-])[nH]c1=O
inactive: [1]; [7] 2% | [1]; [8] 7% | [1]; at 50.0 µM -7% | [2]; [7] -3% | [2]; [8] 21% | [2]; at 50.0 µM 43.1% | [3]; [7] 5% | [3]; [8] 14% | [3]; at 50.0 µM 29.1% | [4]; [7] -3% | [4]; [8] 2% | [4]; at 50.0 µM 26.1% | [5]; [7] 6% | [5]; [8] 9% | [5]; at 50.0 µM -2.7% | [6]; [7] 0% | [6]; [8] 24% | [6]; at 50.0 µM 27.9%

CC(=O)/C(=C\c1ccco1)C(=O)Nc1ccccc1
active: [1]; at 50.0 µM 73.1% | [3]; at 50.0 µM 80.2% | [4]; at 50.0 µM 92.4% | [5]; at 50.0 µM 91.2% | [6]; at 50.0 µM 94.7%
inactive: [1]; [7] 2% | [1]; [8] 23% | [2]; [7] 0% | [2]; [8] 21% | [2]; at 50.0 µM 48.2% | [3]; [7] 13% | [3]; [8] 26% | [4]; [7] 6% | [4]; [8] 23% | [5]; [7] -4% | [5]; [8] 58% | [6]; [7] 6% | [6]; [8] 37%

CC(=O)N1C/C(=C\c2ccccc2)C(=O)/C(=C/c2ccccc2)C1
active: [1]; [8] 87% | [1]; at 50.0 µM 84.9% | [2]; [8] 92% | [2]; at 50.0 µM 82.7% | [3]; [8] 98% | [3]; at 50.0 µM 79.5% | [4]; [8] 88% | [5]; [8] 91% | [5]; at 50.0 µM 87.8% | [6]; [8] 96% | [6]; at 50.0 µM 78.9%
inactive: [1]; [7] 60% | [2]; [7] 47% | [3]; [7] 46% | [4]; [7] 35% | [4]; at 50.0 µM 67.5% | [5]; [7] 47% | [6]; [7] 62%

CC1Cc2ccc3c(c2C(c2ccc4c(c2)OCO4)C1C)OCO3 (configuration not stated)
inactive: [1]; [7] -4% | [1]; [8] -16% | [1]; at 50.0 µM -3.7% | [2]; [7] 3% | [2]; [8] -19% | [2]; at 50.0 µM -15.1% | [3]; [7] 1% | [3]; [8] 14% | [3]; at 50.0 µM -5.1% | [4]; [7] -23% | [4]; [8] -14% | [4]; at 50.0 µM -4.7% | [5]; [7] -5% | [5]; [8] -3% | [5]; at 50.0 µM -3.35% | [6]; [7] -11% | [6]; [8] 26% | [6]; at 50.0 µM 8.9%

CN(C)c1nc(-c2ccccc2)cc(-c2ccc(O)cc2)n1
inactive: [1]; [7] 14% | [1]; at 50.0 µM 36.8% | [2]; [7] -10% | [2]; [8] 27% | [2]; at 50.0 µM 13.7% | [3]; [7] 22% | [3]; at 50.0 µM 45.9% | [4]; [7] 22% | [4]; [8] 48% | [4]; at 50.0 µM 45.5% | [5]; [7] -2% | [5]; at 50.0 µM 60.5% | [6]; [7] 24% | [6]; at 50.0 µM 68.2%
active: [1]; [8] 93% | [3]; [8] 92% | [5]; [8] 77% | [6]; [8] 88%

O=C1/C(=C/c2ccc(Cl)cc2)CSC/C1=C\c1ccc(Cl)cc1
inactive: [1]; [7] 23% | [1]; [8] 37% | [1]; at 50.0 µM 2.35% | [2]; [7] 12% | [2]; [8] 37% | [2]; at 50.0 µM 4% | [3]; [7] 19% | [3]; [8] 53% | [3]; at 50.0 µM 9.35% | [4]; [7] 18% | [4]; [8] 34% | [4]; at 50.0 µM -2.2% | [5]; [7] 25% | [5]; [8] 62% | [5]; at 50.0 µM 5.55% | [6]; [7] 16% | [6]; [8] 42% | [6]; at 50.0 µM -9.1%

CCN(CC)C(C)(C)C(=O)/C=C/c1ccc(Cl)cc1
inactive: [1]; [7] -5% | [1]; [8] 69% | [1]; at 50.0 µM 2.2% | [2]; [7] -15% | [2]; [8] 28% | [2]; at 50.0 µM 4.8% | [3]; [7] 24% | [3]; at 50.0 µM 24.9% | [4]; [7] -9% | [4]; [8] 26% | [4]; at 50.0 µM -5% | [5]; [7] 1% | [5]; at 50.0 µM 54.5% | [6]; [7] 46% | [6]; at 50.0 µM 19.7%
active: [3]; [8] 87% | [5]; [8] 82% | [6]; [8] 94%

CC(=O)OCc1cc2ccccc2nc1C(Br)(Br)Br
active: [1]; [8] 95% | [1]; at 50.0 µM 96% | [2]; [8] 95% | [2]; at 50.0 µM 95.8% | [3]; [8] 99% | [3]; at 50.0 µM 97.5% | [4]; [8] 96% | [4]; at 50.0 µM 96.7% | [5]; [8] 99% | [5]; at 50.0 µM 95.2% | [6]; [8] 96% | [6]; at 50.0 µM 96.7%
inactive: [1]; [7] -11% | [2]; [7] -6% | [3]; [7] 39% | [4]; [7] -4% | [5]; [7] 62% | [6]; [7] 39%
